Assay outcomes deposited in PubChem BioAssay by several laboratories.
TMEM16A inh: inhibitors of mouse TMEM16A calcium-activated chloride channel | Q8BHY3 | HEK293 TMEM16A/YFP iodide influx fluorescence, ionomycin | normalized B-score (activity score, 25-100; higher = stronger inhibition) at 10 µM | hit rate 1.2% among 310,000 | AID 588511;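 active = ratio plate-corrected score three or more library SD toward inhibition, starting fluorescence score within five deviations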;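 also: score derived from kinetic fluorescence span divided by baseline fluorescence per well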
CHT PAM: allosterically activates the human high affinity choline transporter | Q9GZV3 | CHT-expressing cells, membrane potential dye, choline EC20; active compounds read high; LV-AA mutant CHT in HEK293 cells | B-score at 10 µM | hit rate 0.49% among 310,000;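 active = initial fluorescence not abnormally high and integrated response B-score, plate-corrected, over 3 SD above library mean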
CHT block: inhibits the human high affinity choline transporter; Q9GZV3; CHT-expressing cells, membrane potential dye, choline response; active compounds read low; B-score at 10 µM; hit rate 0.86% among 310,000;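 active = B-score over 3 SD under the library average, and starting fluorescence ratio not unusually high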;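 also: choline stimulus applied at its EC90 after an EC20 pre-addition; B-score computed on integrated fluorescence ratio after choline addition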
PKA-R2B act: activators of human PKA-R2B complex; P22694+P31323; hit rate 0.079% among 340,000; PKA-R2B holoenzyme dissociation, Cy5-IP20 fluorescence polarization; R2B truncated from residue 108, S112A mutant; 0% DMSO only, 100% 113 µM cGMP; activation, % at 11.4 µM;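 active = activation above a cutoff set at the mean over all compounds plus 3 SD, cut at about 18% in these data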;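 also: higher means more holoenzyme dissociation and a rise in polarization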
PKA-R1A act: PKA-R1A complex activation; P00514+P68181; PKA-R1A dissociation, Cy5-IP20 fluorescence polarization; scaled: DMSO 0%, 113 µM cGMP 100%; activation, % at 11.4 µM; hit rate 0.083% among 340,000;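 active = percent activation above the mean of all tested compounds plus 3 SD, cut at about 19% in these data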;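 also: higher means more PKAc released from R1A so a rise in polarization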
TMEM16A act: activates or potentiates the mouse TMEM16A chloride channel | AID 623877 | HEK293 TMEM16A/YFP-H148Q/I152L, iodide quench fluorescence; active compounds read low | B-score at 10 µM | Q8BHY3 | hit rate 0.3% among 340,000;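 active = fluorescence-ratio B-score plate-corrected deviation score at least 3 library SD below zero, with starting fluorescence score within 5 deviations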;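 also: channel opened by trigger with iodide after compound preincubation; score built on the fluorescence ratio of max minus min over baseline; more negative score means more quench and so TMEM16A activation or potentiation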
CHT block conf: confirmation of human choline transporter CHT inhibitors. shares compounds with CHT block. CHT-expressing cells, choline membrane potential dye; LV-to-AA substituted CHT, HEK293 cells. CHT activity remaining % of control (active compounds read low), % at 10 µM. hit rate 70% among 2,400;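 active = choline transporter activity left, mean of duplicates at 10 µM, below buffer-only control mean minus 3 SD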;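 also: depolarization triggered by choline at its EC90 following an EC20 pre-addition; 0% = hemicholinium-3 full block and 100% = buffer-only control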
HEK293 CHT ctr: activity in parental HEK293 cells lacking CHT | shares compounds with CHT block | membrane potential dye, choline response; active = decrease or increase beyond buffer ±3SD | membrane potential ratio readout (active if shifted either direction beyond buffer ±3SD; no single direction) at 10 µM | hit rate 4% among 2,400 | AID 493222;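 also: parental cells lack the transporter so any hit is non-specific; ratio is peak minus trough fluorescence over baseline after EC90 choline challenge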
* hit, by the source's call; i = inactive; . = no result shown. Shown are actives, neighbours in structure and some others; about 2.5% of the full set was active somewhere.

SMILES	TMEM16A inh	CHT PAM	CHT block	PKA-R2B act	PKA-R1A act	TMEM16A act	CHT block conf	HEK293 CHT ctr
CCc1ccc(Nc2n[n+](-c3ccccc3)c(-c3cccc(C)c3)s2)cc1	i	i	-15*	-1	8	i	49%*	2.6*
CCOC(=O)c1cc(C(=O)NC(C)c2ccccc2)c(C)[nH]c1=O (centres undefined)	i	i	-7.4*	6	-3	i	14%*	i
Cc1cc(NS(=O)(=O)c2ccc(NC(=O)C(C(C)C)N3C(=O)c4ccccc4C3=O)cc2)nc(C)n1 (centres undefined)	i	i	i	-8	1	i	.	.
CCCc1cc(O)c2c(C)cc(=O)oc2c1	i	i	-7.6*	5	4	i	48%*	i
Cc1oc(-c2ccc(Cl)cc2)nc1CN1CCCC(C(=O)N2CCOCC2)C1 (centres undefined)	i	i	i	-3	5	i	.	.
O=C(NCc1ccc2c(c1)OCO2)c1cccc([N+](=O)[O-])c1	i	i	i	-5	-6	i	.	.
CC(C)n1c(O)c(N=NC(=O)Cc2csc(N3CCOCC3)n2)c2ccccc21	i	i	-9.4*	-1	4	i	24%*	i
Cc1c(N(C)S(=O)(=O)c2cccc(C(=O)NC(C)C)c2)c(=O)n(-c2ccccc2)n1C	i	i	i	-3	6	i	.	.
CCOc1ccccc1OCC(=O)NCCc1ccc(S(N)(=O)=O)cc1	i	i	i	5	1	i	.	.
O=C(Cn1ncc2c3ccccc3n(Cc3ccccc3F)c2c1=O)NCCN1CCOCC1	i	i	-9.9*	-3	-3	i	28%*	i
O=C(NC1CCSc2ccccc21)c1cc(S(=O)(=O)N2CCOCC2)ccc1Cl (centres undefined)	i	i	i	-16	-10	i	.	.
O=C1NC(Cc2ccc(O)cc2)c2nc3cc(F)c(F)cc3c(=O)n2-c2ncccc21 (centres undefined)	.	.	.	-1	-17	.	.	.
O=C(O)/C(=C\c1ccccc1OC(F)F)Sc1nnc(-c2ccc(F)cc2)o1	i	i	-5.6*	1	-3	i	31%*	i
COc1ccc(/C=C\C(=O)NCC(=O)N/N=C/c2ccc(O)cc2O)cc1	i	i	-5.5*	2	7	i	i	i
CC(C)(C)c1ccc(C(=O)N2CCN(c3ccc(N4CCOCC4)nn3)CC2)cc1	i	i	i	-5	-12	i	.	.
O=C(CCc1nnc(Cc2ccc(-c3ccccc3)cc2)o1)N1CCCC1	i	i	-5.4*	1	11	i	46%*	i
CCc1cccc(NC(=O)CSc2nnc(Cc3ccc(OC)cc3)c(=O)[nH]2)c1	i	i	i	6	-1	i	.	.
CC1=NNC(=O)/C1=C\c1cn(-c2ccccc2)nc1-c1cccs1	i	i	i	-1	-7	i	.	.
COc1ccc(C)cc1NC(=O)CN1CCN(c2ccccc2F)CC1	i	i	-5*	-13	-14	i	i	i
COc1cccc(C(=O)NN/C(C)=C/C(=O)C(F)(F)C(F)(F)C(F)(F)F)c1	i	i	-8.4*	-13	-5	i	67%*	i
COc1ccc(N(C(=O)c2snc(C(N)=O)c2N)C(CC(C)C)C(=O)NCC2CCCO2)cc1 (centres undefined)	i	i	i	-14	-3	i	.	.
COc1ccc(NC(=O)C2CCN(S(=O)(=O)c3ccc4c(c3)NC(=O)C(C)S4)CC2)cc1 (centres undefined)	i	i	i	-4	-4	i	.	.
CS(=O)(=O)C1=NSC2=NC(=O)/C(=C\c3ccc(OS(=O)(=O)c4ccccc4)cc3)C(=N)N21	i	i	-6.6*	-9	-3	i	58%*	i
COCC1CCN(C(=O)C2CCC(=O)N(Cc3cccc(F)c3)C2)CC1 (centres undefined)	i	i	i	8	0	i	.	.
Cc1nn(CC2CC2)c(=O)n1-c1cccc(Cl)c1	i	i	-5.8*	3	-12	i	i	i
SMILES	TMEM16A inh	CHT PAM	CHT block	PKA-R2B act	PKA-R1A act	TMEM16A act	CHT block conf	HEK293 CHT ctr
CC1=NN(C(=O)c2ccc(Cn3nc(C)c(Br)c3C)cc2)C(O)(C(F)(F)F)C1 (centres undefined)	i	i	-8.1*	-2	-2	i	26%*	i
Cn1c(/C=C/c2ccc(Br)cc2)nc2ccccc2c1=O	i	i	i	1	4	i	.	.
CC(OC(=O)c1nccnc1N)C(=O)Nc1ccc(S(=O)(=O)N2CCCC2)cc1 (centres undefined)	i	i	i	-5	-10	i	.	.
Cc1ccc(NC(=S)Nc2ccc3nc(-c4ccccn4)c(-c4ccccn4)nc3c2)cc1C	i	i	-5.3*	-10	-12	i	60%*	i
C=CC[C@H](CC(=O)NCCO)C(=O)N[C@H](COC(=O)[C@H](CC=C)CC(=O)OC(C)(C)C)c1ccccc1	.	.	.	3	-1	i	.	.
CCOC(=O)N1CCN(C(=O)c2ccc3nc(N4CCC(C)CC4)sc3c2)CC1	i	i	-7.2*	-1	-14	i	69%*	i
Cc1cc(C(=O)OCC(=O)N2CCc3ccccc32)ccc1[N+](=O)[O-]	.	.	.	2	1	i	.	.
CNC(=S)N(Cc1cccs1)Cc1cc2ccc(OC)cc2[nH]c1=O	i	i	i	-10	2	i	.	.
CC1(c2ccccc2)CC(C)(C)N2C(=O)C(=O)c3cccc1c32 (centres undefined)	i	i	-5.3*	5	-4	i	i	i
Cc1cc(CNC(=O)c2ccc3c(c2)OCO3)c2ccccc2n1	i	i	i	5	1	i	.	.
COc1ccc(Nc2nc3ccccc3n3nnnc23)cc1	i	i	i	12	1	i	.	.
COc1ccc(NC2CCCN(C(=O)CCc3cn[nH]c3)C2)cc1 (centres undefined)	i	i	i	-11	-4	i	.	.
CC(C)n1c(O)c(N=NC(=O)CNC(=O)Cc2ccc(Cl)cc2)c2ccccc21	i	i	-8*	2	-10	i	36%*	i
CC12CCC(C)(c3nc4ccccc4nc31)C2(C)C	i	i	i	2	-4	i	.	.
